About 83,000 compounds went through this panel and 20% of them were active in at least one assay; those are over-represented in the sample as a whole.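 Interpretation: 100, growth as untreated; towards 0, rising growth inhibition; 0, no net growth; 0 to -100, cell death. Compounds scoring below 10 were considered active.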 Unmarked numbers belong to inactive results. Activity calls are given as the source filed them.
Legend:
Experiment in all cases: NCI-60 one-dose screen, 48 h (100 = growth as untreated, 0 = no growth, -100 = all killed)
Conditions in all cases: 10 µM unless noted
DU-145 prostate = system: DU-145 prostate
K-562 leukemia = system: K-562 leukemia
MALME-3M melanoma = system: MALME-3M melanoma
MDA-MB-231 breast = system: MDA-MB-231 breast
RXF 393 renal = system: RXF 393 renal
SF-268 CNS = system: SF-268 CNS
SF-295 CNS = system: SF-295 CNS
SF-539 CNS = system: SF-539 CNS
UACC-257 melanoma = system: UACC-257 melanoma
M14 melanoma = system: M14 melanoma
HCT-15 colon = system: HCT-15 colon
HT29 colon = system: HT29 colon
SNB-75 CNS = system: SNB-75 CNS
SNB-19 CNS = system: SNB-19 CNS
U251 CNS = system: U251 CNS
PC-3 prostate = system: PC-3 prostate
SK-MEL-5 melanoma = system: SK-MEL-5 melanoma
UACC-62 melanoma = system: UACC-62 melanoma
LOX IMVI melanoma = system: LOX IMVI melanoma
SK-MEL-28 melanoma = system: SK-MEL-28 melanoma

| SMILES | growth (DU-145 prostate) | growth (K-562 leukemia) | growth (MALME-3M melanoma) | growth (MDA-MB-231 breast) | growth (RXF 393 renal) | growth (SF-268 CNS) | growth (SF-295 CNS) | growth (SF-539 CNS) | growth (UACC-257 melanoma) | growth (M14 melanoma) | growth (HCT-15 colon) | growth (HT29 colon) | growth (SNB-75 CNS) | growth (SNB-19 CNS) | growth (U251 CNS) | growth (PC-3 prostate) | growth (SK-MEL-5 melanoma) | growth (UACC-62 melanoma) | growth (LOX IMVI melanoma) | growth (SK-MEL-28 melanoma) |
| --- | --- | --- | --- | --- | --- | --- | --- | --- | --- | --- | --- | --- | --- | --- | --- | --- | --- | --- | --- | --- |
| CCCCc1ccc(N=Nc2ccc(OCC[N+](C)(C)C)cc2)cc1 | 60.5% | 44.5% | 69.4% | 38.5% | 22.9% | 26.9% | 32.9% | 35.9% | 71.4% | 25.8% | 61% | 26.3% | 15.4% | 1.8% (active) | -51.1% (active) | 24.2% | 89.4% | 53.9% | 33.6% | 88.9% |
| COc1ccccc1Nc1nnc(-c2ccc(Cl)cc2)o1 | 72.3% | 11.7% | 46.3% | 63.5% | 74.6% | 60.5% | 40.3% | 57.1% | 65.8% | 21.7% | 33.1% | 16.1% | 55.1% | 46.4% | 34.4% | 56.7% | 37.6% | 51.8% | 51.7% | 64% |
| CN1C(=O)c2cc(Cl)nc3c(NC(=O)c4cccc(Cl)c4)c(Cl)c(NC(=O)c4cccc(Cl)c4)c1c23 | 4.2% (active) | -43.3% (active) | -56.1% (active) | -40.2% (active) | -88.9% (active) | 3.08% (active) | 88.1% | 9.56% (active) | -49.3% (active) | -21.1% (active) | -83.9% (active) | -57.7% (active) | 75.3% | 2.15% (active) | -68.4% (active) | -45.5% (active) | 4.57% (active) | 6.83% (active) | -65.1% (active) | -32.2% (active) |
| O=C1CC23OC(C(O)c4ccccc4N12)C1C(c2ccccc2)=NOC13 (stereo not given) | 81.9% | 16.1% | 49.8% | 52.9% | 71.5% | 64.1% | 42.3% | 50% | 89.2% | 16.1% | 29.7% | 13.9% | 33.4% | 44% | 40.2% | 50% | 31.7% | 28.2% | 37.8% | 64.1% |
| O=C(CN1N=C(c2ccc(F)cc2)CCC1=O)Nc1nc2ccccc2s1 | 84.6% | 30.1% | -70.4% (active) | -85.5% (active) | 45.8% | 48% | -46.9% (active) | -82.6% (active) | 88.1% | 41.4% | 86% | 1.85% (active) | -49.1% (active) | 94.4% | 16% | 5.7% (active) | 89.3% | 79.6% | -89.5% (active) | 100% |
| N#Cc1c(-c2ccc(F)cc2)nc(N/N=C/c2cccc(O)c2)nc1N1CCOCC1 | 65.9% | 67.5% | 100% | 96.8% | 53.9% | 88.3% | 98.9% | 78.4% | 88.8% | 85.6% | 69.5% | 79.8% | 73.9% | 96.1% | 73.5% | 72.7% | 90% | 87.7% | 85.2% | 99% |
| O=C(Nc1ccc(S(=O)(=O)NC2CCCCCC2)cc1)C(c1ccccc1)S(=O)(=O)c1ccc(F)cc1 (stereo not given) | 9.51% (active) | 7.42% (active) | -4.32% (active) | 13.8% | -33.6% (active) | 24.3% | -13.8% (active) | 9.02% (active) | -24.6% (active) | 2.29% (active) | 2.74% (active) | -14.1% (active) | 3.64% (active) | 26.2% | 12.6% | 7.69% (active) | -36.4% (active) | -9.75% (active) | 5.06% (active) | 1.46% (active) |
| Cc1c(Cl)cccc1NC(=O)c1sc2nc3c(cc2c1N)COCC3 | 33% | 13% | 59.4% | 49% | 13.1% | 47.4% | 12.9% | 11.4% | 47.3% | 10.8% | 19.6% | 5.9% (active) | 19.4% | 26.5% | 22.6% | 30.3% | 23.9% | 31.1% | 35.5% | 58.6% |
| CCCCCCCCCCCCCC1=NCC[N+]1(CCO)Cc1ccccc1 (stereo not given) | -89.2% (active) | -50.9% (active) | -75.8% (active) | -79.9% (active) | -92.3% (active) | -69.9% (active) | -71.7% (active) | -93.8% (active) | -71.8% (active) | -79.4% (active) | -89.4% (active) | -89.3% (active) | 66% | -82.1% (active) | -88.7% (active) | -88.4% (active) | -73.6% (active) | -87.4% (active) | -92% (active) | -90.7% (active) |
| CCCCc1nc(Cl)c(C2CC(c3ccc(Cl)cc3)=NN2c2cc(Cl)cc(Cl)c2)[nH]1 (stereo not given) | 40.8% | 76.5% | 88.4% | 80.3% | 43.3% | 41.2% | 74.3% | 79.8% | 94.8% | 93.6% | 86.5% | 85.4% | 65.6% | 93% | 90.7% | 45.6% | 69.1% | 78.2% | 67.2% | 99.8% |
| COc1cc2cc(c1Cl)N(C)C(=O)C[C@H](OC(=O)[C@H](C)N(C)C(=O)CCS)C[C@]1(C)O[C@H]1[C@H](C)[C@@H]1C[C@@](O)(NC(=O)O1)[C@H](OC)/C=C/C=C(\C)C2 | 2.17% (active) | 11.7% | 64.3% | 17.8% | 43.6% | 37.1% | 3.96% (active) | -17.1% (active) | 69.3% | 1.73% (active) | 11.2% | 0.342% (active) | 21% | 34% | 10.2% | 22% | -33.1% (active) | 36.8% | 13.6% | 57.2% |
| NCCN1CCNCC1 | 104% | 106% | 109% | 105% | 135% | 102% | 109% | 95.6% | 25.9% | 101% | 100% | 98.4% | 92.2% | 95.9% | 102% | 92% | 109% | 98.1% | 101% | 109% |
| CC(=O)OCC1SC(OC(C)=O)C(NC(=O)/C=C/CCl)C(OC(C)=O)C1OC(C)=O (stereo not given) | 104% | 91.6% | 99.6% | 102% | 108% | 97.9% | 111% | 109% | 83% | 93.6% | 100% | 102% | 93.8% | 111% | 90.6% | 86.8% | 87.7% | 98% | 93.4% | 112% |
| Nc1n[nH]c2cccc(C#Cc3cccc(NC(=O)c4cc(N5CCOCC5)cc(C(F)(F)F)c4)c3)c12 | 64.6% | 4.32% (active) | -18.1% (active) | 30% | 38.7% | 55.8% | 69.1% | 24.6% | 45.1% | 19.2% | 36.9% | 22.6% | 71.5% | 83.9% | 56.3% | 69% | 55.7% | 14% | 18.6% | 24.5% |
| COc1ccc(-c2nnc(N3CCN(C(=O)CN4CCN(c5ccccc5)CC4)CC3)nc2-c2ccc(OC)cc2)cc1 | 57.8% | 4.73% (active) | 34.2% | 65.1% | -9.53% (active) | 52.8% | -23% (active) | 46.6% | 31.2% | 49% | 18.5% | 3.46% (active) | 49.9% | 53.5% | 37% | 7.93% (active) | 8.21% (active) | 52.1% | 41.2% | 56.5% |
